Data published in publication PMC4336329 (PLoS ONE, 2015).
Out of some 310,000 compounds screened, about 2,200 (0.71%) showed an effect of 50% or more. Effects have a minus sign here. The sample as a whole holds a higher share of strong results than the screen did.

target: human ether-à-go-go-related gene (hERG) potassium channel (human, UniProt Q12809); assay: primary screen, population patch clamp on CHO cells stably expressing hERG; higher = less effect of the substance
Sequence (Q12809 whole entry, looked up): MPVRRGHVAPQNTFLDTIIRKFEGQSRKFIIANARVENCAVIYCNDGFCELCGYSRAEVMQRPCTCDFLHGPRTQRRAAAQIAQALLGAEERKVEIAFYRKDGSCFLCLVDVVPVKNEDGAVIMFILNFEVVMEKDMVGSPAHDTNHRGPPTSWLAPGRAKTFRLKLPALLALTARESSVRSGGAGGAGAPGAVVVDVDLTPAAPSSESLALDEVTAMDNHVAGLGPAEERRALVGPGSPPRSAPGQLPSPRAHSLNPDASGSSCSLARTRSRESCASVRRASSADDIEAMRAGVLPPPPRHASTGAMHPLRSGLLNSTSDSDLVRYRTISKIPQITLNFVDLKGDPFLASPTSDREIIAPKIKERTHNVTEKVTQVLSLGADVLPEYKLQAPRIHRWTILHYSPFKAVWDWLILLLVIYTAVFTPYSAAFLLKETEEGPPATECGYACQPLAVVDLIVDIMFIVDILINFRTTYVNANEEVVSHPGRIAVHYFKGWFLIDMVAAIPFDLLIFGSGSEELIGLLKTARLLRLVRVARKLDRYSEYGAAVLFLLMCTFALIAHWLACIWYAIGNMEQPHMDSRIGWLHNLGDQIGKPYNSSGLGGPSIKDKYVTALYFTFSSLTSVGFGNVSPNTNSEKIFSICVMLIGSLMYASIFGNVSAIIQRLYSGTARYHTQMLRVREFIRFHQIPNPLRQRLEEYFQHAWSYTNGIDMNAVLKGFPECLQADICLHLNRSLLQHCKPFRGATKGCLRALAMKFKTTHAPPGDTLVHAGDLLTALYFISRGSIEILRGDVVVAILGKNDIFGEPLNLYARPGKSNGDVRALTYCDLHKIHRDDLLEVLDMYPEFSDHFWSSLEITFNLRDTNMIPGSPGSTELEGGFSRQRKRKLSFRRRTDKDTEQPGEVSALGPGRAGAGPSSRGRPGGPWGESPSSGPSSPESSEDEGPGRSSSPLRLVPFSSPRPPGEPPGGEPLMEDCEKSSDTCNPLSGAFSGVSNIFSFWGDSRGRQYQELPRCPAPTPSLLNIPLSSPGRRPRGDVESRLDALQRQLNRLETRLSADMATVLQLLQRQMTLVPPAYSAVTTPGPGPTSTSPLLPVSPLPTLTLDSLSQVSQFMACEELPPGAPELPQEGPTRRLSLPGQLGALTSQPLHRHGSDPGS

SMILES	hERG current change (%, negative = inhibition) at 1uM
CC1=NN(C(C#N)c2ccccc2C)C(c2ccccc2)C1 (stereo not drawn)	9.72%
COc1ccc(OC(=O)NCCc2ccccc2)cc1	12.2%
Fc1ccc(-n2cc(CNCCc3cccnc3)c(-c3ccccc3Cl)n2)cc1	-10%
CN1CCN(c2nc(-c3ccncc3)nc3ccccc23)CC1	-64.9%
COC(=O)C1=NN(N=O)C2(CC(=O)N(c3cc(C)cc(C)c3)C2=O)C1 (stereo not drawn)	9.48%
CCOC(=O)c1cc2[nH]c3ccccc3c2[n+](-c2ccc([N+](=O)[O-])cc2)c1N.O=C([O-])C(F)(F)F	-13.8%
CCN(CC(=O)NCc1ccc(Cl)cc1)C(=O)CCC(=O)c1ccc(F)cc1	-52.2%
CN(CC(=O)Nc1ccccc1Br)C(=O)c1sccc1-c1ccccc1	-0.469%
COc1cccc(Nc2nnc(Cc3cccnc3)c3ccccc23)c1	-83.2%
Cc1ccc(CN2C3CCCC2CC(NC(=S)NCc2ccccc2)C3)cc1 (stereo not drawn)	-54.4%
O=C(CCSc1ccccc1)OCn1nnc2ccccc2c1=O	13.7%
O=C(Nc1ccc(Oc2ccc(Cl)cc2)cc1)c1ncn[nH]1	2.59%
CCOC(=O)c1cc2c(=O)n3ccccc3nc2n(CCCOC)c1=NC(C)=O	-15.6%
CCCCCCCN1C(Nc2ccccc2)=NC[C@@H]1Cc1ccccc1	-79.6%
CCCCCn1c(CCCNC(=O)CC)nc2ccccc21	-52.3%
CCCCN(C)C(=O)C1CCN(Cc2cccnc2)CC1	10.1%
COc1ccc(C(=O)NNC(=O)C(=O)NC2CCCCC2)cc1	4.11%
O=C(OCc1cccnc1)C1=Cc2ccccc2OC1	-73%
COc1ccc(/C=C/CN2CCN(CC(C)C)C(CCO)C2)cc1 (stereo not drawn)	-0.433%
COc1ccccc1CCNC(=O)c1ccc(OC)c(OC2CCN(C(C)C)CC2)c1	-4.22%
CCOc1ccc(NS(=O)(=O)c2ccc3c(c2)N(C(C)=O)CCO3)cc1	17%

SMILES	hERG current change (%, negative = inhibition) at 1uM
O=C(O)C(=O)O.OCCN1CCN(CC(O)COC(c2ccc(F)cc2)c2ccc(F)cc2)CC1 (stereo not drawn)	-20.2%
CN(C)C(=O)c1cc(C(=O)c2ccc(F)cc2C(F)(F)F)c[nH]1	14.3%
Cc1cc(C=C2C(=O)NC(=O)NC2=O)c(C)n1-c1ccc2c(c1)OCO2	13.5%
CC(C)(C)OC(=O)N/N=C\c1ccc(OC(=O)c2cccs2)cc1	9.49%
CCc1ccc2oc(=O)cc(CN3CCN(Cc4ccccc4)CC3)c2c1	-17.6%
CC(C)Cn1c(CN2CCN(C)C(CCO)C2)nc2ccccc21 (stereo not drawn)	12.7%
CCc1ccc2oc(-c3cc(N)ccc3O)nc2c1	9.06%
CCN1CCN(CCc2nc3cc(NC(=O)COc4ccc(Cl)cc4)ccc3n2C)CC1	-26.8%
COc1ccc(-c2nsc(SCC(=O)Nc3ccc4c(c3)OCO4)n2)cc1	15%
CCN1C(=C(C#N)C#N)C=Cc2ccccc21	15.9%
COc1ccc(-c2cc(-c3cccs3)c(C#N)c(SCC(=O)NCc3ccccc3OC)n2)cc1	-3.19%
O=C(NCCCc1ccccc1)C1CCC(=O)N(Cc2ccc(Cl)cc2)C1 (stereo not drawn)	-6.98%
COc1ccc(CCNc2nc(-c3cccnc3)nc3ccccc23)cc1OC	9.94%
Clc1ncc(CSc2ccccc2)s1	5.7%
O=c1nc2ccccc2c2n1CC(CN1CCN(c3ccccc3F)CC1)N2 (stereo not drawn)	-20.7%
Cc1ccc(C(=O)N2CCN(c3ccccc3)CC2)cc1NC(=O)c1ccco1	1.43%
O=C(N/C(=C/c1cccs1)C(=O)N1CCOCC1)c1ccco1	9.85%
CCNC(=O)N(CCOC)CC1CCCN(C2Cc3ccccc3C2)C1 (stereo not drawn)	11.7%
CC1CN(C)C(C)CC1OC(=O)C(c1ccccc1)c1ccccc1 (stereo not drawn)	-68.3%
Br.CCn1c2c(c(=N)c3c1CCC3)CCCC2	4.22%
O=C1C(Cl)=C(N2CCN(Cc3ccccc3)CC2)C(=O)N1c1ccccc1	8.07%
